IL-1B inflam inh – qHTS for Inhibitors of Inflammasome Signaling: IL-1-beta AlphaLISA Primary Screen; 360,000 compounds, 4.7% hits; THP-1 LPS/ATP IL-1B secretion, AlphaLISA, 16 h; stronger effect = lower value; activity change, % at 57.5 µM; in the data active = activity change below about -50%; inconclusive = mostly about -30% to -49%
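THP-1 cells pretreated 1 hr with compounds (up to 57.5 uM final), then stimulated with LPS (250 ng/mL final) plus ATP (1.25 mM final); secreted IL-1B measured by AlphaLISA after 16 hr, decreased signal indicating inhibition.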
12-LOX inh – Primary qHTS assay for inhibitors of human arachidonate 12S-lipoxygenase (ALOX12): Round 2 | Polyunsaturated fatty acid lipoxygenase ALOX12 (Homo sapiens), P18054 | purified 12hLO, xylenol orange hydroperoxide absorbance | Potency, µM (series often up to 108 µM), for inactives: top-dose activity change, negative = inhibition, most hits filed as inhibitors | 580,000 compounds, 1.1% hits; note: potency is the fitted concentration of half-maximal effect
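Hydroperoxide product was detected by ferrous iron/xylenol orange as the 573 to 405 nm absorbance ratio. Arachidonic acid at 40 uM (final) was turned over for 30 min at room temperature by 150 nM human 12hLO, pH 7.0 Hepes buffer, after 15 min compound preincubation.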
DT40 TDP1 CPT – qHTS for Inhibitors of human tyrosyl-DNA phosphodiesterase 1 (TDP1): qHTS in cells in presence of CPT. chicken DT40 Tdp1-/-;hTDP1 cells + 20 nM CPT, ATP luminescence, 48 h. Potency, µM (doses to about 46.2 µM), without a hit: at the highest dose activity change, negative = growth inhibition, most hits filed as inhibitors. AID 686979, 2013. 420,000 compounds, 12% hits; note: potency is the fitted concentration of half-maximal effect; nearly all actives have a fitted effect of over 55% in size
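Chicken DT40 Tdp1-/- cells complemented with human TDP1, 400 cells/well, exposed to compounds plus 20 nM camptothecin for at least 48 h at 37 C; viability read as ATP content by CellTiter-Glo luminescence.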
HT1080 IDH1KD tx – qHTS for induction of synthetic lethality in tumor cells producing 2HG: qHTS for the HT-1080-IDH1KD cell line | HT-1080 IDH1 knockdown viability, ATP luminescence, 48 h | Potency, µM (doses to about 46.1 µM), for inactives: at the top dose activity, negative = toxicity, usual class: cytotoxic | 360,000 compounds, 2% hits;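 note: potency is the fitted concentration of half-maximal effect; 0% = DMSO wells and -100% = cell-free medium wells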
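Luminescent ATP read-out (CellTiter-Glo, 10 min at room temperature) after 48 h compound exposure at 37 °C gave viability of IDH1-knockdown HT-1080 cells. Activity was normalised to DMSO and cell-free wells, then fitted as concentration-response curves.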
HT1080-NT tox – qHTS for induction of synthetic lethality in tumor cells producing 2HG: qHTS for the HT-1080-NT fibrosarcoma cell line. Potency, µM (doses to about 46.1 µM), inactives show at the top dose activity, negative = less viability, hits mostly cytotoxic. 360,000 compounds, 1.6% hits. HT-1080-NT fibrosarcoma viability, CellTiter-Glo ATP luminescence, 48 h;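 note: NT is the 2HG producing partner of a matched IDH1 knockdown line; potency is the fitted concentration of half-maximal effect; 0% = DMSO-treated cells and -100% = media-only wells without cells; nearly all actives have a fitted effect of over 55% in size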
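Luminescent CellTiter-Glo readout after 48 hours of compound exposure at 37 degrees C defined viability of HT-1080-NT cells. Activity was normalized to DMSO wells and cell-free media wells; concentration-response curves were fitted and assigned curve classes.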
TDP1 cell noCPT – qHTS for Inhibitors of human tyrosyl-DNA phosphodiesterase 1 (TDP1): qHTS in cells in absence of CPT | Potency, µM (highest dose often 46.2 µM), for inactives: at the highest dose activity change, negative = growth inhibition, usual class: inhibitors | DT40 Tdp1-/- hTDP1 cells, no CPT, ATP luminescence, 48 h | 420,000 compounds, 15% hits; note: potency is the fitted concentration of half-maximal effect; nearly all actives have a fitted effect of over 55% in size
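Cells were dispensed at 400 per well, compounds added by pin tool, plates incubated ≥48 hr at 37 °C, then CellTiter-Glo added for 30 min at room temperature before luminescence reading. Line: DT40 Tdp1-/- complemented with hTDP1; camptothecin omitted.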
Numbers without * were called inactive; u = inconclusive; x = no result shown; [ ] = dose if it differs, or a comment. This excerpt belongs to a sample that is enriched for hits. Unless noted, calls come from the whole dose curve; as a rule, active = well fitted curve in the direction sought with a large enough effect; inconclusive = small, poorly fitted or top-dose-only effect, or another doubt; inactive = no such curve, though single readings can be large; an effect the other way counts as inactive or inconclusive. Unless noted, % is set by controls: 0 for no effect and ±100 for the full control effect.

SMILES	IL-1B inflam inh	12-LOX inh	DT40 TDP1 CPT	HT1080 IDH1KD tx	HT1080-NT tox	TDP1 cell noCPT
O=C1ON=C(c2ccc(Cl)c([N+](=O)[O-])c2)/C1=C/c1cccc([N+](=O)[O-])c1O	-7.1	73.7%	-0.9%	8.4%	12.6%	15.9%
COC(=O)N/N=C/c1cccc(OC(=O)c2ccc3c(c2)OCO3)c1	-3.9	u	-13.4%	-2.2%	3.4%	-28.8%
CCCOc1cc(C)c(S(=O)(=O)NCCOC)cc1C	8.0	-2.5%	25.9µM*	-2.4%	-23.1%	u
CC(=O)N1CCc2c(sc3c2c(=O)n(CCc2ccccc2)c(=O)n3CC(=O)Nc2ccc(C)c(F)c2)C1	x	-8.4%	23.1µM*	x	x	u
COc1cccc(Nc2ncnc3ccccc23)c1	-2.6	-7.5%	u	29.7%	-5.7%	u
S=C(NCc1ccccc1)Nc1ccc(Cl)cc1	u	u	-29.5%	-9.9%	-4.4%	u
Cc1ccc(C)c(CS(=O)(=O)c2cn(CC(=O)N(C(C)C)C(C)C)c3ccccc23)c1	x	-27.8%	14.6µM*	x	x	11.6µM*
C=C1C(=O)[C@]23C[C@H]1CCC2[C@]1(C)C(=O)CC[C@@](C)(C(=O)O)C1C[C@@H]3O (some centres not stated)	-109.1*	u	2.91µM*	8.2µM*	6.51µM*	3.66µM*
Cc1ccc(-c2nnc(Nc3cccc(Cl)c3)c3ccccc23)cc1S(=O)(=O)N1CCOCC1	x	u	16.4µM*	x	x	4.11µM*
CCOC(=O)c1sc(-c2ccc(Cl)cc2)cc1NC(=O)CN1CCCC1	x	6.9%	x	x	x	x
CC(On1nnc2ccc(Cl)cc21)C(=O)Nc1cc(Cl)cc(Cl)c1 (configuration not stated)	x	3.9%	x	x	x	x
Cc1nc(CC2CCN(C(=O)C3CCC3)CC2)n[nH]1	x	37.7%	x	x	x	x
CC(C)CNC(=O)C1COC2(CCN(C(=O)c3ccccc3Cl)CC2)N1C(=O)c1ccccc1 (configuration not stated)	x	46.5%	x	x	x	x
CCN(CC)CCN(C(=O)c1cc2ccccc2cc1OC)c1nc2ccc(OC)cc2s1	u	-22.5%	u	u	u	18.4µM*
CCOC(=O)c1sc(Nc2ccccc2C)nc1C	x	39.4%	x	x	x	x
Cn1c(N)c(-c2csc(Nc3ccccc3)n2)c(=O)n(C)c1=O	x	44.7µM*	x	x	x	x
CN(c1ccc(OCC(=O)Nc2ccc(S(N)(=O)=O)cc2)cc1)S(=O)(=O)c1ccc(F)cc1	20.4	203.0%	u	-1.9%	-4.4%	u
CC1(Cc2ccccc2C#N)C(=O)Nc2ccc(-c3ccccc3)cc21 (configuration not stated)	-17.8	-0.7%	u	u	-24.8%	u
CN(C)CCNc1oc(-c2ccc(COc3ccc(Cl)cc3)o2)nc1C#N	x	u	16.4µM*	x	x	8.2µM*
